Sampled rows, rich in hits. Any-hit rate of the full collection: about 2.2%.
PAX8 reporter = PAX8 transcriptional activity inhibition | AID 652154 | 1.2% of 360,000 active | RMG-I TPO-luciferase reporter, SteadyGlo, 24 h | inhibition, % at 12.6 µM;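 active = mean replicate inhibition at least 60% with every replicate also reaching 60%; inconclusive = only one of the two criteria is met; inactive = mean below 60% and not all replicates reaching 60%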;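 also: luciferase light reporting Pax8 driven TPO promoter activity; plate controls were median of neutral control wells for no effect and mitoxantrone controls for full effect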
Shn3 3UTR inh = reduces Shn3 3'UTR luciferase signal in osteoblasts; AID 588674; 0.52% of 360,000 active; Clone20 osteoblast Shn3 3'UTR firefly luciferase, 24 h; inhibition, % at 12.5 µM;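 active = mean inhibition of at least 75% with every replicate also reaching 75%; inconclusive = mean inhibition at least 75% but some replicate below; inactive = mean inhibition below 75%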;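 also: 0% = median of neutral control wells and 100% = pilot-screen positive control compound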
EBV LMP1 NFkB = reduces LMP1-driven NF-kappaB luciferase signal; 0.69% of 350,000 active; LMP1-induced NF-kappaB luciferase reporter cells, luminescence; AID 504558; inhibition, % at 12.5 µM; in the data active = inhibition above about 41%; inconclusive = no clear call, values can overlap the other calls;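 also: 0% = neutral control wells and 100% = reference inhibitor control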
LGR2 inh = blocks bursicon-induced cAMP signaling via Drosophila LGR2. HEK293 LGR2, CRE-luciferase, bursicon-stimulated, 4 h. inhibition, % at 9.99 µM. 0.35% of 380,000 active;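 active = drop in luminescence signal, shown as inhibition above about 50% in the replicate tests, limit read from the data, passing the limit was not always enough; inconclusive = probably only some replicates passing the limit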;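 also: agonist challenge used bursicon conditioned medium at about half maximal strength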
TRPM1 prom inh = reduces MITF-dependent TRPM1 promoter luciferase signal | 0.83% of 330,000 active | inhibition, % at 12.5 µM | SK-MEL-5 TRPM1 promoter luciferase, 24 h;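 active = mean inhibition across replicates of 60% or more, whatever share of single replicates reaches that level; inconclusive = some that reach 60%, reason not given; inactive = mean inhibition across replicates below 60%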
EWS-Fli inh = inhibitors of EWS/Fli oncoprotein transcriptional activity. A673 NR0B1-luciferase reporter, viability-normalised. inhibition, % at 12.6 µM. 0.67% of 350,000 active;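 active = mean inhibition of at least 50% after viability correction, with every replicate also passing that limit; inconclusive = mean reaches 50% but only one of two replicates passes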;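 also: firefly luciferase signal divided by Alamar Blue viability fluorescence both relative to DMSO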
DNA binding = small molecule DNA binding by fluorescence polarization. shares compounds with EWS-Fli inh. salmon sperm DNA acridine orange fluorescence polarization. AC35, µM (titrated, usually from 68 µM), for inactives: top-dose activity change, negative = DNA binding. 2% of 640 active;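 active = fitted curve reaches a 35% signal fall AC35 below twice the sample's top valid tested dose, actives reach about 48 µM in these data; inactive = the rest, including activity in the rising direction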;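 also: lower polarization ratio signals compound binding to DNA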
Numbers without * were called inactive; u = inconclusive; x = not tested or not shown; ! = not active in a repeat.

SMILES	PAX8 reporter	Shn3 3UTR inh	EBV LMP1 NFkB	LGR2 inh	TRPM1 prom inh	EWS-Fli inh	DNA binding
C[C@@H]1CN([C@H](C)CO)C(=O)Cc2cc(NC(=O)Cc3ccccc3)ccc2O[C@@H]1CN(C)C(=O)Nc1cccc2ccccc12	-7	x	x	8	x	20	x
O=C(C[C@@H]1C=C[C@H](NS(=O)(=O)c2ccccc2)[C@H](CO)O1)N1CCC(Cc2ccccc2)CC1	10	x	x	-9	x	0	x
C#CCOCCOCCOCCNc1nc(N2CCN(C(=O)CCCCCCCCCCNC(=O)Cn3cc(C[C@@H](C)O)nn3)CC2)nc(N2CCN(C(=O)CCCCCCCCCCNC(=O)[C@H](CO)n3cc(CCCSC)nn3)CC2)n1	39	5	-10	-9	60	58*	12%
O=C(C[C@@H]1CC[C@@H]2[C@H](COC[C@@H](O)CN2S(=O)(=O)c2ccc(F)cc2)O1)NCc1ccc(Cl)c(Cl)c1	21	x	x	19	x	76*	-16%
Cc1cc(C(=O)COC(=O)C2=NNC(=O)CC2)c(C)n1-c1ccccc1	x	5	0	-31	31	5	x
O=C1CCC2S/C(=C/Nc3ccc(C(F)(F)F)cc3)C(=O)N12 (stereo unspecified)	72*	57	51*	-33	86*	86*	-1%
CC1(CCc2ccccc2)NC(=O)N(CC(=O)N2CC(=O)Nc3ccccc32)C1=O (stereo unspecified)	7	x	-4	2	-2	62*	-6%
Cc1ccc(S(=O)(=O)N(C)C[C@@H]2Oc3ncc(-c4ccccc4)cc3C(=O)N([C@@H](C)CO)C[C@@H]2C)cc1	x	x	x	-15	x	3	x
Cc1cccc(CN2C(=O)/C(=C\c3ccc(C(=O)NCCCN4CCN(C)CC4)cc3)Oc3ccccc32)c1	u	12	-1	9	94*	65*	-13%
O=C(COC(=O)c1ccc[nH]c1=O)Nc1ccc(N2CCCCC2)cc1	18	79	46*	-7	78*	75*	-11%
CN(C)C(=O)[C@@H]1[C@@H](CO)[C@@H]2Cn3c(ccc(C4=CCCCC4)c3=O)[C@@H]2N1C(=O)c1ccccc1F	x	x	x	-16	x	-7	x
CCCCc1c(-c2ccccc2OC)ncn1Cc1ccc(C(C)(C)C)cc1	72*	x	x	37	x	62*	5%
COc1ccccc1NC(=O)N[C@H]1CC[C@H](CC(=O)N2CCC(Cc3ccccc3)CC2)O[C@H]1CO	38	x	x	-9	x	-1	x
Cn1c(=O)c2c(nc(NCCc3ccccc3)n2Cc2ccc(F)cc2)n(C)c1=O	42	56	0	-6	10	16	x
Cc1ccc(S(=O)(=O)Nc2ccc3c(c2)C(=O)N([C@@H](C)CO)C[C@H](C)[C@@H](CN(C)Cc2ccc(C(F)(F)F)cc2)OCCCC[C@@H](C)O3)cc1	97*	x	x	14	x	55*	13%
CC(=O)OCCNc1cc(N2CCN(C)CC2)c2noc3c2c1C(=O)c1ccccc1-3	3	0	-5	11	x	-10	x
COC(=O)C[C@@H]1CC[C@@H]2[C@H](COc3ccc(NC(=O)c4ccc(F)cc4)cc3C(=O)N2C)O1	3	x	x	8	x	57*	11%
C[C@H](CO)N1C[C@H](C)[C@H](CN(C)Cc2ccc(Oc3ccccc3)cc2)Oc2ccc(NC(=O)Cn3cnnn3)cc2CC1=O	12	x	x	-1	x	54*	-1%
c1ccc(-c2ccc([C@H]3[C@H]4CNC[C@@H]3N4Cc3cc(-c4ccccc4)on3)cc2)cc1	11	x	x	-13	x	58*	-13%
Cc1ccc(S(=O)(=O)N[C@H]2C=C[C@H](CC(=O)N3CCc4ccccc4C3)O[C@H]2CO)cc1	11	x	x	6	x	7	x
COc1cc(-c2noc(C)c2C#Cc2nccn2C)cc(OC)c1OC	24	-3	-1	-6	22	52*	-9%
C[C@@H]1CN([C@H](C)CO)C(=O)c2c(c3ccccc3n2C)-c2ccccc2CO[C@@H]1CN(C)C(=O)CCC(F)(F)F	6	x	x	-2	x	6	x
O=C(O)CCCCCN1C(=O)/C(=C/c2cn(-c3ccccc3)nc2-c2cccs2)SC1=S	11	16	-4	25	-3	9	x
CC(=O)c1ccc(N(C(=O)Cc2c[nH]c3ccccc23)C(C(=O)NC2CCCCC2)c2cccs2)cc1 (stereo unspecified)	-13	-7	-16	x	-9	x	x
CCCCCCN(C(=O)CCCCCN1C(=O)NC(c2ccc(Cl)cc2)C(C(=O)OCc2ccccc2)=C1C)C(C(=O)NCCCC)c1ccc(OCC(=O)OC)c(C(=O)OC)c1 (stereo unspecified)	58	x	x	4	x	66*	0%
SMILES	PAX8 reporter	Shn3 3UTR inh	EBV LMP1 NFkB	LGR2 inh	TRPM1 prom inh	EWS-Fli inh	DNA binding
Cc1ccccc1NC(=O)C(=Cc1ccc(C(=O)O)cc1)C(=O)Nc1ccccc1C	109*	43	9	27	48	54*	-9%
COc1cc(NC(=O)c2ccno2)cc(C(=O)Nc2cccc(C(F)(F)F)c2)c1	28	0	9	x	2	15	x
COc1cc(OC)cc(-c2cc3nc(C)c(CCC(=O)O)c(C)n3n2)c1	56	79	53*	4	x	77*	44µM*
C/C(=N\NC(=O)c1n[nH]c2c1CCC2)c1cccs1	102*	72	74*	x	65*	82*	5%
CN1C(=O)c2cc(NC(=O)c3ccc(F)c(F)c3)ccc2OC[C@H]2O[C@@H](CC(=O)O)CC[C@@H]21	0	x	x	-8	x	3	x
CC(=O)Nc1cccc(-c2ccnc3c2CC(C)(C(=O)NCc2ccc(N(C)C)cc2)O3)c1 (stereo unspecified)	35	19	x	-2	x	54*	-15%
CCOC(=O)C1CCN(C(=O)c2ccc3c(c2)NC(=O)/C(=C\c2cccc(C)c2)S3)CC1	-8	37	5	3	-3	x	x
OC[C@H]1O[C@@H](n2cnc3c(NCc4ccco4)ncnc32)[C@H](O)[C@@H]1O	100*	85	13	-14	66*	80*	-10%
Cc1noc(C)c1NC(=O)N(C)C[C@H]1OCCCC[C@H](C)Oc2ccc(NC(=O)CCC(F)(F)F)cc2C(=O)N([C@H](C)CO)C[C@@H]1C	-16	x	x	-4	x	-8	x
CCCc1nc2ccc(NC(=O)c3cccs3)cc2c(=O)n1Cc1ccccc1Cl	-1	12	6	9	-5	60*	-3%
O=C(NC1CCCC1)C1CCC(CNS(=O)(=O)c2cccs2)CC1 (stereo unspecified)	16	25	3	2	-14	x	x
O=C(CN1C(=O)C(=O)c2ccccc21)OCN1C(=O)c2ccccc2C1=O	-16	-27	10	x	-1	11	x
COc1cccc(-c2c(-c3cc(OC)cc(OC)c3)n(C)c3ccc(-c4cnc(OC)nc4)cc23)c1	42	16	-29	7	-4	29	x
C[C@@H]1CCCCO[C@@H](CN(C)Cc2ccc(C(F)(F)F)cc2)[C@H](C)CN([C@@H](C)CO)C(=O)c2cc(NC(=O)Nc3ccc(C(F)(F)F)cc3)ccc2O1	37	x	x	-5	x	-8	x
C[C@H]1CN([C@@H](C)CO)C(=O)c2cccc(N(C)C)c2O[C@@H]1CN(C)S(=O)(=O)c1cccs1	-5	x	x	-5	x	2	x

Assay outcomes: PubChem, Broad Institute
